Sampled rows, rich in hits. Any-hit rate of the full collection: about 2.9%.
PGE2 EP2 inh = blocks the human prostaglandin E2 receptor EP2 | C6 glioma cells expressing human EP2, cAMP TR-FRET; cells stimulated with saturating PGE2 | inhibition, % at 25 µM | P43116 | actives 0.52% (n = 260,000) | AID 1422;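 active = percent inhibition above 40 after rounding to a whole number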;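 also: rat C6 glioma host cells with rolipram phosphodiesterase inhibitor present; the protocol text gives 20 µM as final concentration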
SKN-1 inh = inhibitors of C. elegans SKN-1 | inhibition, % at 21.8 µM | C. elegans VP596 Pgst-4::GFP/RFP ratio, acrylamide-induced, 24 h | actives 0.49% (n = 360,000) | AID 624304;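 active = interference check ratio from 0.5 to 1.5 plus GFP to RFP signal ratio inhibition reaching or exceeding a fixed threshold, cut at about 30% in these data, passing the limit was not always enough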
PG9 Ab binder = binds the HIV-1 gp120 antibody PG9. TR-FRET gp120-PG9 antibody binding. actives 0.43% (n = 360,000). inhibition, % at 6.7 µM; in the data active = inhibition above about 8.5%
RAM network inh = blocks the yeast RAM network; actives 1.8% (n = 190,000); inhibition, % at 50 µM; S. cerevisiae dse1pr::URA3 reporter, 5-FOA growth OD615, 2 d; analog-sensitive cbk1-as2 kinase mutant strain;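 active = inhibition above a set limit, 3 SD over mean compound inhibition, cut at about 8.4% in these data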;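 also: inhibition rescues growth on 5-FOA so higher OD means more RAM inhibition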
Rev-erbA mod = modulates human Rev-erb alpha binding to DNA. Rev-erbα–FITC-DNA binding, fluorescence polarization, 90 min. P20393. AID 1259318. activity, % at 10 µM. actives 0.79% (n = 370,000);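 active = activity above about 14%, limit read from the data; passing the limit was not always enough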
Target sequence (P20393 whole entry, looked up): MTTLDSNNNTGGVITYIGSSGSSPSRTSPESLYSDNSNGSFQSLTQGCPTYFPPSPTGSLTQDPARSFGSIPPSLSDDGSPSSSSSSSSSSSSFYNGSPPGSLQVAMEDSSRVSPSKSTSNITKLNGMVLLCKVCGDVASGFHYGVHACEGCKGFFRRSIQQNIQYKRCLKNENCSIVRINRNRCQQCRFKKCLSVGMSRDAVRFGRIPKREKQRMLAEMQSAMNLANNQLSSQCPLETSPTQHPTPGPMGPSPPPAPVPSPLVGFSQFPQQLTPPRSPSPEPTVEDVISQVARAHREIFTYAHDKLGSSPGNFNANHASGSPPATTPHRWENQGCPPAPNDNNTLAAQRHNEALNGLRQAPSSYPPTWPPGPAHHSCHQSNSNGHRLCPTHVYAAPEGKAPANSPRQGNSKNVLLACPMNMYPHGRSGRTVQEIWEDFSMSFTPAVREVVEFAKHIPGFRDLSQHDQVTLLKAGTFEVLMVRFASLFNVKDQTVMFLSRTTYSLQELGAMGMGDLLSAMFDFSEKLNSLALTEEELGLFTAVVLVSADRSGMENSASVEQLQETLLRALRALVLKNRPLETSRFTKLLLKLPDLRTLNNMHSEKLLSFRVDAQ
EP2 mod = modulators of human EP2 prostaglandin E2 receptor; P43116; actives 0.83% (n = 260,000); EP2-expressing cells, cAMP HTRF FRET, PGE2 co-stimulation; induction, % at 25 µM;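 active = compounds whose cAMP rise, as percent of the full-agonist control response, exceeds 60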;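 also: rat C6 glioma line stably carrying human EP2 under a CMV promoter; the protocol text gives 20 µM as final concentration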
Of the large screens only hits and unclear results are named; the others gave an inactive call; ! = a repeat was not active.

COc1ccc(CC(=O)NC(=S)Nc2ccc(S(N)(=O)=O)cc2)cc1	none
CC(C)OC(=O)CNc1n[nH]c(=S)[nH]c1=O	PGE2 EP2 inh 101
COc1cc2c(=O)n(Cc3ccco3)c(=O)n(CC(=O)c3cccc(Br)c3)c2cc1OC	none (no result: SKN-1 inh, PG9 Ab binder, Rev-erbA mod)
Cc1ccc2[nH]c3c(c2c1)CCC3=O	PGE2 EP2 inh 42
O=[N+]([O-])c1cccc(/C=N\N=C2c3ccccc3-c3ccccc32)c1O	RAM network inh 9.9
CCOc1ccc2[nH]c(=O)c(CN(Cc3ccco3)S(=O)(=O)c3c(C)cc(C)cc3C)cc2c1	none (no result: SKN-1 inh, PG9 Ab binder, RAM network inh, Rev-erbA mod)
CCc1nnc(NC(=O)CSc2nnc(-c3ccoc3C)n2C)s1	none (no result: SKN-1 inh, PG9 Ab binder, RAM network inh, Rev-erbA mod)
CCC(C)(C)n1nnnc1C(C(C)C)N(CCCO)Cc1cc2cc(C)ccc2[nH]c1=O (configuration not stated)	SKN-1 inh 44
Fc1ccc(-c2csc(Nc3ccccn3)n2)c(F)c1	SKN-1 inh 60 (no result: PGE2 EP2 inh, RAM network inh, EP2 mod)
Cc1ccc(NC(=O)NCCN2CCCCC2)cc1Cl	none (no result: PGE2 EP2 inh, RAM network inh, EP2 mod)
CCOC(=O)CSc1nnc(Cc2ccccc2)n1-c1ccc(C)cc1	none
O=C(NCCc1ccccc1)[C@H]1C=CCN1C(=O)c1cccs1	none (no result: SKN-1 inh, PG9 Ab binder, RAM network inh, Rev-erbA mod)
COc1cccc(NC(=O)CCc2nc(-c3ccccc3F)no2)c1	none
CCN(CC)C(=O)c1sc2nc(-c3cccs3)cc(-c3ccc(Cl)cc3)c2c1N	RAM network inh 9.2
CCc1cccc(C)c1NC(=O)CN1CCC(n2nnc3cc(F)ccc32)CC1	none (no result: SKN-1 inh, PG9 Ab binder, RAM network inh, Rev-erbA mod)
C[C@H]1[C@H](O)[C@@H](C)C=CC=CC=CC=CC=CC=CC=C[C@H](O[C@H]2O[C@@H](C)[C@H](O)[C@@H](N)[C@@H]2O)C[C@@H]2O[C@@](O)(C[C@@H](O)C[C@@H](O)[C@@H](O)CC[C@@H](O)C[C@@H](O)CC(=O)O[C@H]1C)C[C@H](O)[C@H]2C(=O)O	PGE2 EP2 inh 43 (no result: SKN-1 inh, PG9 Ab binder, RAM network inh, Rev-erbA mod)
O=C(c1ccco1)N1N=C(C2CCCCC2)CC1(O)C(F)(F)F (configuration not stated)	none
O=C(c1cccc(Cl)c1)N(Cc1cccs1)C1CCS(=O)(=O)C1 (configuration not stated)	SKN-1 inh 36
CC1(C)CC(=O)C2=C(C1)OC1=C(C(=O)CC(C)(C)C1)C2c1ccncc1	none (no result: SKN-1 inh, PG9 Ab binder, RAM network inh, Rev-erbA mod)
N#C/C(=N/Nc1ccc(OC(F)(F)F)cc1)C(N)=S	SKN-1 inh 54 (no result: RAM network inh)
O=c1c2ccccc2[nH]c(=S)n1CCN1CCc2ccccc2C1	none (no result: RAM network inh)
COc1ccc(-n2c(CNc3ccc(Cl)cc3)nnc2SCC(=O)O)cc1	none (no result: SKN-1 inh, PG9 Ab binder, RAM network inh, Rev-erbA mod)
Cc1cc(C)nc(N2C(=O)CC(C(C)c3ccccc3)C2=O)n1 (configuration not stated)	SKN-1 inh 37
O=S(=O)(c1ccc(F)cc1)n1ccc(-c2cccc(OCc3c(F)cccc3Cl)c2)n1	SKN-1 inh 42
Cc1cc(NC(=O)CSc2nc3sc4c(c3c(=O)n2C)CCCC4)no1	none (no result: PGE2 EP2 inh)
CCOC(=O)Cn1c(C(F)(F)F)nc2nc(Cl)c(Cl)nc21	PGE2 EP2 inh 40 (no result: RAM network inh)
CCOC(=O)c1c(NC(C)=O)sc2c1CC(C)CC2 (configuration not stated)	EP2 mod 79.8 (no result: SKN-1 inh, PG9 Ab binder, RAM network inh, Rev-erbA mod)
[N-]=[N+]=CC(=O)C(c1ccccc1)(c1ccccc1)c1ccccc1	EP2 mod 76 (no result: RAM network inh)
CC1=CC(C)(C)n2c(O)c(N=N)c3c(C)c(C)cc1c32	EP2 mod 76 (no result: RAM network inh)
O=C(c1ccccc1)c1ccccc1NC(=O)C1CCCN1Cc1ccccc1 (configuration not stated)	EP2 mod 73 (no result: RAM network inh)
CC1CCCN(C2=C(Cl)C(=O)N(c3cccc(Cl)c3)C2=O)C1 (configuration not stated)	RAM network inh 10.4
CCc1nn(CC(=O)N(C(C)C)C(C)C)c(=O)c2cc3ccsc3n12	none (no result: PGE2 EP2 inh, SKN-1 inh, PG9 Ab binder, RAM network inh, Rev-erbA mod)
CCOC(=O)c1ccccc1NC(=O)N1CCn2c(C)ccc2C1CC (configuration not stated)	EP2 mod 64
O=C(Nc1ccc(Cn2cccn2)cc1)c1ccc(COc2cccc(Br)c2)cc1	RAM network inh 9.9
C=CCn1c(C)cc(C(=O)CSc2nnc(-c3cccc(S(=O)(=O)N(CC)CC)c3)o2)c1C	RAM network inh 11 (no result: PGE2 EP2 inh)
COC(=O)[C@H]1CN(C(=O)C2CC(=O)N(C)C2)C[C@@H]1c1ccc(F)cc1 (some centres not stated)	none (no result: PGE2 EP2 inh, SKN-1 inh, PG9 Ab binder, RAM network inh, Rev-erbA mod)
O=S(=O)(NC1CCCC1)c1ccc(S(=O)(=O)N(Cc2cccs2)CC2CCCO2)cc1 (configuration not stated)	RAM network inh 9.6
CCn1c(CSc2nnc3ccccn23)nc2cc(C(=O)O)ccc21	none
CCOC(=O)Cn1nc(-c2ccccc2)c2ccccc2c1=O	none (no result: RAM network inh)

Bioassay records: PubChem, several laboratories
